Consider 14 compounds from publication PMC5540273 (PLoS ONE, 2017).

Structures are written as SMILES.
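Further: KINOMEscan kinase panel screen.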

The subject of the experiment is T1, PRKR.
T1 construct: gene EIF2AK2
The note with it: concentration: 1 μM,replicates: in singlicate; n = 1.
As for `CS(=O)(=O)Nc1ccc(-c2ccnc3[nH]ccc23)cc1` [GSK993273], the “%Inh” value is reported as 41%.

As to `O=C(Nc1n[nH]c2cc(-c3ccco3)ccc12)C1CC1` [SB-737447], the “%Inh” value turned out to be 0%.

Take `OCCn1cc(-c2cnc3nnn(Cc4ccc5ncccc5c4)c3n2)cn1`: the “%Inh” value was found to be 0%.

With `Cc1ccc(Nc2ccnc(Nc3ccc4c(c3)CS(=O)(=O)C4)n2)cc1O.Cl` [GW579362], the “%Inh” value is recorded as 47%.

Take `Cn1ccc2ncnc(Oc3ccc(NC(=O)Nc4cccc(C(F)(F)F)c4)c(F)c3)c21`: the “%Inh” value was found to be 10%.

Turning to `CCOC(=O)N1CCC(n2cnc(-c3ccc(F)cc3)c2-c2ccnc(N)n2)CC1` [SB-219952], the “%Inh” value turned out to be 0%.

As to `CCn1c(-c2nonc2N)nc2cncc(Br)c21` [SB-738004], the “%Inh” value was 36%.

For the compound `Cl.c1ccc(Oc2ccc(Nc3ccnc4cc(-c5ccc(CN6CCNCC6)o5)ccc34)cc2)nc1` [GW567142], the “%Inh” value turned out to be 0%.

Turning to `COc1cccc(C2=C(Nc3cccc(Cl)c3)C(=O)NC2=O)c1` [SB-341556], the “%Inh” value stood at 11%.

Regarding `CS(=O)c1ccc(-c2coc3ccc(-c4n[nH]c(=O)o4)cc23)cc1` (centres unmarked), the “%Inh” value worked out at 20%.

Consider `COC(=O)Nc1nc2cc(Oc3ccc(NC(=O)Nc4cc(C(F)(F)F)ccc4Cl)cc3)ccc2[nH]1.Cl` [GW697465], for which the “%Inh” value was 0%.

In the case of `Cn1cc(-c2cccc3c(N)c(C(N)=O)nnc23)cn1`, the “%Inh” value came to 0%.

`C[C@@H]1CCN(C(=O)N2CCCC2)C[C@@H]1N(C)c1ncnc2[nH]ccc12`: the “%Inh” value was determined as 0%.

`Cc1ccc2c(-c3ccnc(Nc4ccc(C(F)(F)F)cc4)n3)cnn2n1` [GW819776]: the “%Inh” value amounted to 0%.
